Reference: PubChem BioAssay (NCI)
About 83,000 compounds went through this panel and 20% of them were active in at least one assay; those are over-represented in the sample as a whole.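 Negative percent growth values reflect cell death: -40 means 40% of the cells present at the start died, and -100 means all died.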 The source made the active and inactive calls. The calls were made as follows: active = growth percent below 10; inactive = the rest.

Experiments:
Assay in all cases: NCI-60 one-dose screen, 48 h (100 = growth as untreated, 0 = no growth, -100 = all killed)
Details in all cases: 10 µM unless noted
DU-145 prostate = tested on: DU-145 prostate
K-562 leukemia = tested on: K-562 leukemia
MALME-3M melanoma = tested on: MALME-3M melanoma
MDA-MB-231 breast = tested on: MDA-MB-231 breast
RXF 393 renal = tested on: RXF 393 renal
SF-268 CNS = tested on: SF-268 CNS
SF-295 CNS = tested on: SF-295 CNS
SF-539 CNS = tested on: SF-539 CNS
UACC-257 melanoma = tested on: UACC-257 melanoma
M14 melanoma = tested on: M14 melanoma
HCT-15 colon = tested on: HCT-15 colon
HT29 colon = tested on: HT29 colon
SNB-75 CNS = tested on: SNB-75 CNS
SNB-19 CNS = tested on: SNB-19 CNS
PC-3 prostate = tested on: PC-3 prostate
SK-MEL-5 melanoma = tested on: SK-MEL-5 melanoma
UACC-62 melanoma = tested on: UACC-62 melanoma
LOX IMVI melanoma = tested on: LOX IMVI melanoma
SK-MEL-28 melanoma = tested on: SK-MEL-28 melanoma
U251 CNS = tested on: U251 CNS

Measured: growth

O=C1NC(=O)C(CC(=O)n2c(-c3ccccc3)nc3ccccc32)C(=O)N1
inactive: DU-145 prostate 108% | K-562 leukemia 106% | MALME-3M melanoma 116% | MDA-MB-231 breast 98.9% | RXF 393 renal 101% | SF-268 CNS 99% | SF-295 CNS 97.3% | SF-539 CNS 95.1% | UACC-257 melanoma 112% | M14 melanoma 108% | HCT-15 colon 100% | HT29 colon 111% | SNB-75 CNS 71.1% | SNB-19 CNS 89.6% | PC-3 prostate 100% | SK-MEL-5 melanoma 101% | UACC-62 melanoma 94.3% | LOX IMVI melanoma 97.2% | SK-MEL-28 melanoma 108%

O=C1C[C@H](Sc2nc(-c3ccc(F)cc3)cc(C(F)(F)F)n2)[C@H]2CO[C@@H]1O2
inactive: DU-145 prostate 89.9% | K-562 leukemia 53.3% | MALME-3M melanoma 89.1% | MDA-MB-231 breast 96.2% | RXF 393 renal 96.6% | SF-268 CNS 101% | SF-295 CNS 109% | SF-539 CNS 103% | UACC-257 melanoma 104% | M14 melanoma 97.8% | HCT-15 colon 63.1% | HT29 colon 75.5% | SNB-75 CNS 98.3% | U251 CNS 98.9% | PC-3 prostate 96.2% | SK-MEL-5 melanoma 97.5% | UACC-62 melanoma 98.2% | LOX IMVI melanoma 34.8% | SK-MEL-28 melanoma 105%

COc1ccc(-c2nn(-c3ccccc3)cc2/C=C2\SC(=O)NC2=O)cc1
inactive: DU-145 prostate 109% | K-562 leukemia 86.7% | MALME-3M melanoma 112% | MDA-MB-231 breast 84.4% | RXF 393 renal 114% | SF-268 CNS 96.9% | SF-295 CNS 92% | SF-539 CNS 96.8% | UACC-257 melanoma 110% | M14 melanoma 102% | HCT-15 colon 89.4% | HT29 colon 114% | SNB-75 CNS 66.3% | SNB-19 CNS 89.2% | PC-3 prostate 99.6% | SK-MEL-5 melanoma 83.1% | UACC-62 melanoma 89.2% | LOX IMVI melanoma 59% | SK-MEL-28 melanoma 112%

Cc1nn(-c2ccccc2)c2nc(C)n(-c3ccc(Br)cc3)c(=O)c12
inactive: MALME-3M melanoma 45.9% | MDA-MB-231 breast 50.3% | SF-268 CNS 51.2% | UACC-257 melanoma 60% | HCT-15 colon 17.4% | SNB-19 CNS 47.5% | PC-3 prostate 26.4% | UACC-62 melanoma 38.7% | LOX IMVI melanoma 45.6% | SK-MEL-28 melanoma 69.3%
active: DU-145 prostate 8.77% | K-562 leukemia 9.29% | RXF 393 renal -15.8% | SF-295 CNS 4.98% | SF-539 CNS -5.52% | M14 melanoma 9.88% | HT29 colon -15.7% | SNB-75 CNS -6.84% | SK-MEL-5 melanoma 5.34%

O=C1C(=O)N(CCCCn2cc(CO)nn2)c2ccccc21
inactive: DU-145 prostate 108% | K-562 leukemia 98.4% | MALME-3M melanoma 97.7% | MDA-MB-231 breast 98.2% | RXF 393 renal 99.7% | SF-268 CNS 101% | SF-295 CNS 102% | SF-539 CNS 101% | UACC-257 melanoma 105% | M14 melanoma 94.5% | HCT-15 colon 102% | HT29 colon 103% | SNB-75 CNS 72.3% | SNB-19 CNS 99.5% | PC-3 prostate 98.3% | SK-MEL-5 melanoma 101% | UACC-62 melanoma 99.3% | LOX IMVI melanoma 92.1% | SK-MEL-28 melanoma 109%

CN(CC(=O)N(Cc1ccc(C2CCCCC2)cc1)c1ccc(C(=O)NO)cc1)S(=O)(=O)c1c(F)c(F)c(F)c(F)c1F
active: HCT-15 colon -35.4% | HT29 colon 0.552% | LOX IMVI melanoma -8.7%
inactive: DU-145 prostate 78.3% | K-562 leukemia 20.6% | MALME-3M melanoma 86.4% | MDA-MB-231 breast 40.3% | RXF 393 renal 71.2% | SF-268 CNS 87% | SF-295 CNS 108% | SF-539 CNS 92.7% | UACC-257 melanoma 102% | M14 melanoma 67.9% | SNB-75 CNS 84.5% | U251 CNS 48.8% | PC-3 prostate 88.1% | SK-MEL-5 melanoma 99.6% | UACC-62 melanoma 94.5% | SK-MEL-28 melanoma 86.8%

COc1ccc(-c2cc(NC(=O)Nc3ccc(O)cc3)no2)cc1
inactive: DU-145 prostate 66.7% | K-562 leukemia 29.2% | MALME-3M melanoma 78% | MDA-MB-231 breast 67.5% | RXF 393 renal 90.9% | SF-268 CNS 62.2% | SF-295 CNS 58.9% | SF-539 CNS 69.5% | UACC-257 melanoma 84.6% | M14 melanoma 35.1% | HCT-15 colon 49.5% | HT29 colon 98.8% | SNB-75 CNS 62.6% | SNB-19 CNS 91.5% | PC-3 prostate 57.6% | SK-MEL-5 melanoma 82.3% | UACC-62 melanoma 44.5% | SK-MEL-28 melanoma 101%
active: LOX IMVI melanoma 7.79%

CCN(CC)CC(C)Nc1ccc([N+](=O)[O-])c2sc3ccccc3c(=O)c12 (configuration not stated)
active: K-562 leukemia -14.2% | MALME-3M melanoma -6.6% | UACC-257 melanoma -10.4% | SK-MEL-5 melanoma 5.5%
inactive: DU-145 prostate 27.6% | MDA-MB-231 breast 51.5% | RXF 393 renal 32.4% | SF-268 CNS 27.3% | SF-295 CNS 25% | SF-539 CNS 29.5% | M14 melanoma 44.9% | HCT-15 colon 23.6% | HT29 colon 12% | SNB-75 CNS 36.3% | U251 CNS 28.4% | PC-3 prostate 14.6% | UACC-62 melanoma 33.5% | LOX IMVI melanoma 14.7%

O=C(/C=C/c1ccc(Cl)cc1)c1ccc(O)c(CN2CCN(c3cc4c(cc3F)c(=O)c(C(=O)O)cn4C3CC3)CC2)c1
active: SNB-75 CNS 4.51%
inactive: DU-145 prostate 63.5% | K-562 leukemia 50.7% | MALME-3M melanoma 59.8% | MDA-MB-231 breast 77.2% | RXF 393 renal 45.4% | SF-268 CNS 42% | SF-295 CNS 45% | SF-539 CNS 53.5% | UACC-257 melanoma 90.2% | M14 melanoma 52.6% | HCT-15 colon 45.4% | HT29 colon 33.8% | SNB-19 CNS 33.2% | PC-3 prostate 47.3% | SK-MEL-5 melanoma 29.8% | UACC-62 melanoma 38.2% | LOX IMVI melanoma 38.6% | SK-MEL-28 melanoma 62.1%

CCCNc1nc(SC)nc(-c2cccc(N)c2)c1C#N
inactive: DU-145 prostate 109% | K-562 leukemia 96.8% | MALME-3M melanoma 98% | MDA-MB-231 breast 83.1% | RXF 393 renal 105% | SF-268 CNS 91.6% | SF-295 CNS 98.7% | SF-539 CNS 102% | UACC-257 melanoma 111% | M14 melanoma 101% | HCT-15 colon 102% | HT29 colon 116% | SNB-75 CNS 54.5% | SNB-19 CNS 91.6% | SK-MEL-5 melanoma 97.2% | UACC-62 melanoma 89.4% | LOX IMVI melanoma 94.1% | SK-MEL-28 melanoma 121%

O=C1C2CC=CCC2C(=O)N1CNc1ccc(Cl)cc1 (configuration not stated)
inactive: DU-145 prostate 106% | K-562 leukemia 84.6% | MALME-3M melanoma 87.6% | MDA-MB-231 breast 92.8% | RXF 393 renal 92% | SF-268 CNS 96.9% | SF-295 CNS 106% | SF-539 CNS 86.5% | UACC-257 melanoma 101% | M14 melanoma 94.2% | HCT-15 colon 89.6% | HT29 colon 96.3% | SNB-75 CNS 78.2% | U251 CNS 94.1% | PC-3 prostate 76.9% | SK-MEL-5 melanoma 95% | UACC-62 melanoma 62.7% | LOX IMVI melanoma 77% | SK-MEL-28 melanoma 109%

CSc1ncnc2c1ncn2C1CCCO1 (configuration not stated)
inactive: DU-145 prostate 127% | K-562 leukemia 91.2% | MALME-3M melanoma 93.6% | MDA-MB-231 breast 110% | RXF 393 renal 131% | SF-268 CNS 115% | SF-295 CNS 104% | SF-539 CNS 103% | UACC-257 melanoma 124% | M14 melanoma 109% | HCT-15 colon 103% | HT29 colon 99.7% | SNB-75 CNS 83.2% | U251 CNS 103% | PC-3 prostate 106% | SK-MEL-5 melanoma 107% | UACC-62 melanoma 88.5% | LOX IMVI melanoma 102% | SK-MEL-28 melanoma 141%

CN1/C(=C\C=C\C2=[N+](C)c3ccccc3C2(C)C)C(C)(C)c2ccccc21
active: K-562 leukemia 6.42% | MALME-3M melanoma -9.73% | MDA-MB-231 breast 6.24% | RXF 393 renal -12.4% | SF-295 CNS -11.3% | SF-539 CNS 5.93% | UACC-257 melanoma -40% | M14 melanoma -42.6% | HCT-15 colon 8.08% | HT29 colon -33.9% | SNB-75 CNS -5.88% | U251 CNS 9.16% | PC-3 prostate 2.66% | SK-MEL-5 melanoma -98.5% | UACC-62 melanoma -77.3% | LOX IMVI melanoma 0.458% | SK-MEL-28 melanoma -25.4%
inactive: DU-145 prostate 25.2% | SF-268 CNS 26.4%

CCCCNP1(NCCCC)=NP(NCCCC)(NCCCC)=NP(NCCCC)(NCCCC)=NP(NCCCC)(NCCCC)=N1
active: K-562 leukemia -26.4% | MALME-3M melanoma -18.1% | MDA-MB-231 breast -20.9% | SF-295 CNS -25% | UACC-257 melanoma -22.5% | SNB-75 CNS 8.44% | PC-3 prostate -6.45% | SK-MEL-5 melanoma -93.8% | LOX IMVI melanoma 1.62%
inactive: DU-145 prostate 16.5% | RXF 393 renal 16.5% | SF-268 CNS 25.8% | SF-539 CNS 34% | M14 melanoma 11.8% | HCT-15 colon 99.3% | HT29 colon 11.9% | U251 CNS 11% | UACC-62 melanoma 20.3% | SK-MEL-28 melanoma 37.4%

Cc1cc(=O)oc2cc(Oc3nc(-c4ccc(Cl)cc4)cn4c(-c5ccc(Cl)cc5)cnc34)ccc12
inactive: DU-145 prostate 69.6% | K-562 leukemia 85.1% | MALME-3M melanoma 43.6% | MDA-MB-231 breast 73.3% | RXF 393 renal 70.5% | SF-268 CNS 95.9% | SF-295 CNS 120% | SF-539 CNS 91.8% | UACC-257 melanoma 88.3% | M14 melanoma 64.2% | HCT-15 colon 63.8% | HT29 colon 47.7% | SNB-75 CNS 91.6% | U251 CNS 88.1% | PC-3 prostate 87.9% | SK-MEL-5 melanoma 84.4% | UACC-62 melanoma 99.3% | LOX IMVI melanoma 84.4% | SK-MEL-28 melanoma 38.3%

Clc1nc(Cl)c2c3c(sc2n1)CCCC3
inactive: MALME-3M melanoma 45% | MDA-MB-231 breast 62.4% | SF-268 CNS 26.1% | SF-295 CNS 104% | SF-539 CNS 105% | UACC-257 melanoma 81.2% | M14 melanoma 21.1% | HCT-15 colon 26.7% | HT29 colon 11.3% | SNB-75 CNS 89% | U251 CNS 49.7% | PC-3 prostate 63.8% | SK-MEL-5 melanoma 50.8% | UACC-62 melanoma 92.9% | LOX IMVI melanoma 13.4% | SK-MEL-28 melanoma 55.1%
active: DU-145 prostate -55.3% | K-562 leukemia -33.2% | RXF 393 renal -19.4%
